# Tests used:
# [1] = target: Serine/threonine-protein kinase PAK 6 (Homo sapiens) (UniProt Q9NQU5); conditions: at 1 µM;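 note: values are mean percent inhibition of PAK6 kinase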
# [2] = test system: Tyrosine-protein kinase ABL1 (Homo sapiens), P00519 [E255K]; conditions: at 0.1 µM
# [3] = test system: Tyrosine-protein kinase ABL1 (Homo sapiens), P00519 [E255K]; conditions: at 1 µM
# [4] = test system: Tyrosine-protein kinase ABL1 (Homo sapiens), P00519 [H396P]; conditions: at 0.1 µM
# [5] = test system: Tyrosine-protein kinase ABL1 (Homo sapiens), P00519 [H396P]; conditions: at 1 µM
# [6] = test system: Tyrosine-protein kinase ABL1 (Homo sapiens), P00519 [M351T]; conditions: at 0.1 µM
# [7] = test system: Tyrosine-protein kinase ABL1 (Homo sapiens), P00519 [M351T]; conditions: at 1 µM
# [8] = test system: Tyrosine-protein kinase ABL1 (Homo sapiens), P00519 [Q252H]; conditions: at 0.1 µM
# [9] = test system: Tyrosine-protein kinase ABL1 (Homo sapiens), P00519 [Q252H]; conditions: at 1 µM
# [10] = test system: Tyrosine-protein kinase ABL1 (Homo sapiens), P00519 [T315I]; conditions: at 0.1 µM
# Sequence of Serine/threonine-protein kinase PAK 6 (Homo sapiens) (Q9NQU5 whole entry, looked up): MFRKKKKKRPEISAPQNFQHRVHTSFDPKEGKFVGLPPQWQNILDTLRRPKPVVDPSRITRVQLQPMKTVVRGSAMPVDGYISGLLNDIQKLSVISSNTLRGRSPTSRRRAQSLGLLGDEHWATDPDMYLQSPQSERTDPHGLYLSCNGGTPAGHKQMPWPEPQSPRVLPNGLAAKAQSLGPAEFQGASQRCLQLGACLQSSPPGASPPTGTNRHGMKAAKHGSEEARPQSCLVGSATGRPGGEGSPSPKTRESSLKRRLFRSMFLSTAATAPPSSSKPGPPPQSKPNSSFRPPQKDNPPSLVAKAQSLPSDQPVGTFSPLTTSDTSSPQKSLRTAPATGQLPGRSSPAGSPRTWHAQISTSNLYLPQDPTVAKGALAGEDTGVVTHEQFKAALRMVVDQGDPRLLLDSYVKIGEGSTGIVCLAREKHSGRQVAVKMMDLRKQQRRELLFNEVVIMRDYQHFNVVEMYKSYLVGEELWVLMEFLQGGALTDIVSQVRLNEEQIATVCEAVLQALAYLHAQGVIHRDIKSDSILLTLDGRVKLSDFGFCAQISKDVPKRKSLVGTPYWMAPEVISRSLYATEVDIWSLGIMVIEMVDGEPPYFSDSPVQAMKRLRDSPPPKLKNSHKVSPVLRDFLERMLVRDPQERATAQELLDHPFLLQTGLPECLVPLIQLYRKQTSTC
Structure (SMILES),inhibition [1] [%],inhibition [2] [%],inhibition [3] [%],inhibition [4] [%],inhibition [5] [%],inhibition [6] [%],inhibition [7] [%],inhibition [8] [%],inhibition [9] [%],inhibition [10] [%]
OCc1ccc(-c2nc(-c3ccccn3)c(-c3ccc4c(c3)OCO4)[nH]2)cc1,5.51,4,3.72,2.95,3.25,1.06,2.45,3.06,3.19,1.99
COc1ccc2ncnc(Nc3ccc(OCc4ccccc4)cc3)c2c1,,1.91,2.75,1.73,4.61,-1.29,2.67,0.25,4.68,0.02
[O-][S+]1CCN(Cc2ccc(-c3ccc4ncnc(Nc5ccc(OCc6ccccc6)c(Cl)c5)c4c3)o2)CC1,-2.46,1.62,1.35,1.53,2.74,0.68,2.75,2.06,3.61,0.16
COc1cc2ncnc(Nc3ccc4c(cnn4Cc4ccccc4)c3)c2cc1OC,-6,2.21,2.28,2.93,6.16,0.94,3.26,2.63,7.1,2.91
Cc1ccc2c(-c3ccnc(Nc4ccc5c(c4)OCCO5)n3)c(-c3ccc(C(F)(F)F)cc3)nn2n1,10.7,2.27,3.32,2.14,3.45,0.52,3.13,1.51,4.16,0.69
N#Cc1cccc(Nc2nccc(-c3cnn4ncccc34)n2)c1,-4.67,7.52,33,13.6,51.8,16.2,60.8,15.2,57,8.12
COc1cc(/C=N/Nc2ncnc3c2cnn3C(C)C)ccc1O,,21.7,71,34.7,80.7,34.7,80.5,35.4,81.6,9.92
COc1cccc(-n2ncc3c(N/N=C/c4ccc(C)cc4)ncnc32)c1,-8.44,18.9,65.3,28.1,73.5,25.4,73.7,37.6,81.4,5.28
Cc1ccc2c(c1)/C(=N/Nc1ccc(S(N)(=O)=O)cc1)C(=O)N2,-8.53,0.74,3.57,-0.31,5.97,0.64,8.33,1.64,7.52,1.43
CN1CCN(C(=O)c2ccc(NC(=O)Nc3ccc(N(C)c4ccnc(Nc5ccc(CS(C)(=O)=O)cc5)n4)cc3)cc2)CC1,-8.2,3.11,29.9,18.1,67.8,24.1,72.6,21,69.6,17.6
CS(=O)(=O)Nc1cccc(-c2ccc3c(NC(=O)C4CC4)n[nH]c3c2)c1,-4.78,1.67,7,2.46,16.8,3.14,16,0.49,7.01,3.71
NS(=O)(=O)c1ccc(-c2cc3ccncc3cc2OCc2ccccc2)cc1,4.76,2.82,3.92,4.66,6.67,3.16,4.42,4.84,4.61,1.65
CN(C)C(=O)O[C@@H]1CN[C@@H](C#Cc2cc3ncnc(Nc4ccc(OCc5cccc(F)c5)c(Cl)c4)c3s2)C1,-6.9,-0.68,2.16,-0.68,-1.23,-1.17,0.01,2.52,2.17,-0.5
COc1ccc(-c2nn3ncccc3c2-c2ccnc(Nc3cccc(C(F)(F)F)c3)n2)cc1,-2.65,1.06,3.04,3.97,7.02,2.28,27,2.67,17.5,2.45
COc1cc(Nc2nccc(-c3cnn4ncccc34)n2)cc(OC)c1,-1.82,6.96,46,11.9,59.5,13.7,63.4,18,68.6,5.15
COC(=O)c1cncc(/C=C/c2c(C)cc(O)cc2C)c1,7.57,6.85,38,13.3,60,15.9,66.3,15.9,64.1,4.16
Cc1nc(-c2ccccc2)n2nc(NCCCN3CCOCC3)ncc12,-7.1,0.22,2.36,2.5,4.26,-1.13,0.73,3.04,3.3,2.3

# Source: ChEMBL document CHEMBL1961873, “Compounds: GSK PKIS; Assays: Nanosyn kinase panel” (2012)
